# From the supplement of paper PMC10981050
# Where “and” joins values, the source holds several entries; their conditions need not be identical. Equal values may be shown once.
# Experiments:
# Experiment in all cases: cell viability relative to vehicle control; higher = less cytotoxic
# Conditions in all cases: 10 µM
# [1] = test system: K562
# Procedure, shortened: (§1)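 CRISPR-edited mutant clones and isogenic wild-type clones from four leukaemia lines were screened against Selleck bioactive, kinase and epigenetic probe libraries, with identity-inconsistent compounds excluded. Each compound was acoustically dispensed at a single 10 µM dose into 384-well plates holding 2000 cells in 50 µL medium per well. After 48 h the supernatant was removed and CellTiter-Glo luminescence was read. Viability was expressed as percent of the on-plate vehicle control and analysed in Genedata Screener.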
# [2] = test system: MARIMO
# Procedure, shortened: as §1
# [3] = test system: MOLM14
# Procedure, shortened: as §1
# [4] = test system: OCI-AML2
# Procedure, shortened: as §1
SMILES,cell viability ([1]; SRSF2 genotype: SRSF2 P95H/wt),cell viability ([1]; SRSF2 genotype: SRSF2 wt/wt) [%],cell viability ([2]; SRSF2 genotype: SRSF2 P95H/wt) [%],cell viability ([2]; SRSF2 genotype: SRSF2 wt/wt) [%],cell viability ([3]; SRSF2 genotype: SRSF2 P95H/wt) [%],cell viability ([3]; SRSF2 genotype: SRSF2 wt/wt) [%],cell viability ([4]; SRSF2 genotype: P95H/wt) [%],cell viability ([4]; SRSF2 genotype: wt/wt) [%]
CCOC(=O)CCNc1cc(N2CCc3ccccc3CC2)nc(-c2ccccn2)n1,26.1% and 28.9%,27.6,25.8,27.4,30.4,24.4,28.8,25.8
CCOc1cc2ncc(C#N)c(Nc3ccc(F)c(Cl)c3)c2cc1NC(=O)/C=C/CN(C)C [Pelitinib (EKB-569)],9.19% and 1.6%,0.91,5.88,1.37,0.45,0.62,0.33,0.46
CC(C)(C)C[C@@H]1N[C@@H](C(=O)N[C@H]2CC[C@H](O)CC2)[C@H](c2cccc(Cl)c2F)[C@]12C(=O)Nc1cc(Cl)ccc12,76.2% and 81.8%,74.8,84.9,83.6,0.31,0.33,0.34,8.97
O=c1cc(-c2ccccc2)oc2cc(O[C@@H]3O[C@H](CO[C@@H]4O[C@H](CO)[C@@H](O)[C@H](O)[C@H]4O)[C@@H](O)[C@H](O)[C@H]3O)c(O)c(O)c12 [Oroxin B],101% and 105%,98.7,102,104,112,107,95.6,98.6
CC1=CC(=O)CC(C)(C)C1=O [Ketoisophorone],98.4% and 92.1%,100,98.3,110,101,105,96.1,108
"Oc1cc(O)c2c(c1)OC(c1ccc(O)c(O)c1)C(O)C2 (single isomer, unassigned; (+)) [(+)-Catechin hydrate]",103% and 94.1%,103,106,103,104,104,104,108
CCCCOc1ccc(CC(=O)NO)cc1 [Bufexamac],95% and 94.9%,98.8,91.6,88.7,85.7,93.1,98.1,91.8
C=C[C@@H]1CNC(=S)O1 [Epigoitrin],103% and 97.6%,101,91.3,93.1,101,99.2,103,104
O=C(Nc1cccc(C2=NCCN2)c1)Nc1cccc(C2=NCCN2)c1 [Imidocarb dipropionate],98.4% and 92.2%,95.3,91.5,103,80.2,87.7,88.6,89.4
c1cncc(CN2CCC(n3ncc4c(N5CCOCC5)nc(-c5ccc6[nH]ccc6c5)nc43)CC2)c1,41.8% and 44.3%,51,3.19,6.42,35,25,26.2,29.1
O=C(O)c1ccc2c(c1)C(=O)c1ccccc1C2=O [Anthraquinone-2-carboxylic Acid],100% and 101%,92.5,98,92,102,98.5,96.3,94.9
